From PubChem
Only some compounds are listed: those with a hit (about 1.6% of all), similar ones and a draw of the others.
KCNQ2 block: blocks the rat KCNQ2 potassium channel. B-score at 10 µM. CHO-K1 KCNQ2, FluxOR thallium flux, 20 min; active compounds read low. hit rate 1.1% among 310,000. O88943. AID 2156;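 active = fluorescence ratio B-score at most minus 3 library SDs, with starting brightness B-score within 2 library SDs, cut at about -5.5 in these data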
Target sequence (O88943 whole entry, looked up): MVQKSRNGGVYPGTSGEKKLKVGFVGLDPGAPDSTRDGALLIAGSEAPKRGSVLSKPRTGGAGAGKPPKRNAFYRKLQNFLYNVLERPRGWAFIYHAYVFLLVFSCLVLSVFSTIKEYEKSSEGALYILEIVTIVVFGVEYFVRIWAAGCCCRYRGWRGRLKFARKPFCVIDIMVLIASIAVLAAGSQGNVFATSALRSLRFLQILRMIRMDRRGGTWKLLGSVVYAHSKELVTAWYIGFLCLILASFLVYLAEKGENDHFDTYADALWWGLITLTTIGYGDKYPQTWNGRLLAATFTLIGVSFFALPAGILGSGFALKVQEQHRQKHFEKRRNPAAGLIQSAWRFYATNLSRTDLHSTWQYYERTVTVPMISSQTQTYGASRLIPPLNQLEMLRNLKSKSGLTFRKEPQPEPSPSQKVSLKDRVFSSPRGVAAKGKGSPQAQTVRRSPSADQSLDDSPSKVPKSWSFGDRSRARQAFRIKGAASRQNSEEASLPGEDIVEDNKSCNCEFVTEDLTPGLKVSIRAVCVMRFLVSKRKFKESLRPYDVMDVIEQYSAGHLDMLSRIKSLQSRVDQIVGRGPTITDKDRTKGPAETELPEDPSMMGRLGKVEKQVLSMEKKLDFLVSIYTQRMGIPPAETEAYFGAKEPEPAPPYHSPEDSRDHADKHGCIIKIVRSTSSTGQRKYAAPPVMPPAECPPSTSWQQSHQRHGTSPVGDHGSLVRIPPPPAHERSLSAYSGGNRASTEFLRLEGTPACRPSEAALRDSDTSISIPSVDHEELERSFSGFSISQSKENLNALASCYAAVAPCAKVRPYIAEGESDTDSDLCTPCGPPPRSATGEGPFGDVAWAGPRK
KCNQ2 enhance: potentiators of rat KCNQ2 potassium channel. O88943. CHO-K1 KCNQ2, FluxOR thallium flux fluorescence; active compounds read high. B-score at 10 µM. hit rate 0.54% among 310,000;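 active = fluorescence ratio B-score at least 3 SD of library B-scores, with initial fluorescence B-score within 3 of them, cut at about 5.3 in these data; same plate scores as AID 2156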;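 note: B-score of peak minus minimum over baseline fluorescence ratio after K+ and Tl+ stimulus; positive B-score means potentiation of KCNQ2 with more thallium influx and brighter signal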
KCNQ2 inh conf: rat KCNQ2 channel inhibition, confirmatory screen. activity change, negative = inhibition, % at 10 µM. shares compounds with KCNQ2 block. KCNQ2-expressing cells, thallium flux; active compounds read low. hit rate 57% among 1,000;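 note: 0% = vehicle wells and values are ratio percent relative to vehicle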
KCNQ1 spec: KCNQ2 inhibitor that also affects human KCNQ1 channel | KCNQ1-expressing cells, FluxOR thallium flux fluorescence; active compounds read low | hit rate 15% among 1,000 | shares compounds with KCNQ2 block | activity change, negative = inhibition, % at 10 µM;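 active = activity change at least 3 SD of negative controls below their mean in both duplicate wells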;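 note: CHO cells stably transfected with KCNQ1 and depolarized by potassium stimulus; peak minus minimum fluorescence over baseline after thallium addition; 0% = vehicle negative control and -100% = blank without thallium stimulus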
CHO Tl ctr: activity in parental CHO cells lacking KCNQ2. activity change, % at 10 µM. hit rate 14% among 1,000. AID 493029. thallium flux counter-screen; active compounds read low. shares compounds with KCNQ2 block;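 note: 0% = vehicle negative controls with stimulus buffer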
KCNQ2 patch conf: rat KCNQ2 inhibition confirmed by electrophysiology | shares compounds with KCNQ2 block | KCNQ2-expressing cells, automated patch clamp current | calls only at 10 µM | hit rate 49% among 550 | AID 588531
* hit, by the source's call. Unless noted, the rule behind the calls is not given here.

Results for COc1ccc(N(C)C(=O)c2cc3c(Cl)nc4ccccc4c3s2)cc1 ?
KCNQ2 block: -9.52*; KCNQ2 enhance: -9.52; KCNQ2 inh conf: -39.0%*; KCNQ1 spec: -40.0%*; CHO Tl ctr: -37.0%*; KCNQ2 patch conf: active

Results for O=C(/C=C/c1cccc(Cl)c1)N1CCC(Cc2ccccc2)CC1 ?
KCNQ2 block: -10.9*; KCNQ2 enhance: -10.9; KCNQ2 inh conf: -35.0%*; KCNQ1 spec: -41.0%*; CHO Tl ctr: -34.0%*; KCNQ2 patch conf: active

How did CCN(CCCn1c(SCC#N)nc2ccccc2c1=O)c1ccccc1 do in these assays?
KCNQ2 block: -8.75*; KCNQ2 enhance: -8.75; KCNQ2 inh conf: inactive; KCNQ1 spec: inactive; CHO Tl ctr: inactive

Results for COc1ccc(NC(=O)CCC(=O)Nc2ccc3nc(N4CCOCC4)cc(C)c3c2)c(OC)c1 ?
KCNQ2 block: inactive; KCNQ2 enhance: 0.24

How did CNc1nc(N)c([N+](=O)[O-])c(Nc2ccccc2OC)n1 do in these assays?
KCNQ2 block: inactive; KCNQ2 enhance: 0.8

What do the screens show for `COc1cc(CNCCN2CCOCC2)ccc1OCc1ccc(Cl)cc1`?
KCNQ2 block: inactive; KCNQ2 enhance: 0.08

How did O=S(=O)(/N=C(\Sc1ccccc1)c1ccccc1)c1ccc(Cl)cc1 do in these assays?
KCNQ2 block: -6.91*; KCNQ2 enhance: -6.91; KCNQ2 inh conf: inactive; KCNQ1 spec: inactive; CHO Tl ctr: inactive

Results for CC(C)(C)n1nnnc1C(c1ccccn1)N(Cc1ccccc1)Cc1ccc(Cl)cc1 (stereo not given) ?
KCNQ2 block: -7.73*; KCNQ2 enhance: -7.73; KCNQ2 inh conf: -27.5%*; KCNQ1 spec: inactive; CHO Tl ctr: inactive; KCNQ2 patch conf: inactive

How did Cc1ccc(NC(=S)N(C)C(c2ccccc2)c2ccccc2)cc1C do in these assays?
KCNQ2 block: -8.36*; KCNQ2 enhance: -8.36; KCNQ2 inh conf: -25.0%*; KCNQ1 spec: inactive; CHO Tl ctr: inactive; KCNQ2 patch conf: inactive

What do the screens show for `COc1ccc([N+](=O)[O-])c(S(=O)(=O)c2ccccc2)n1`?
KCNQ2 block: -7.49*; KCNQ2 enhance: -7.49; KCNQ2 inh conf: -28.5%*; KCNQ1 spec: inactive; CHO Tl ctr: inactive; KCNQ2 patch conf: active

Results for CCc1ccc(C(=O)COC(=O)c2cc([N+](=O)[O-])ccc2N2CCOCC2)cc1 ?
KCNQ2 block: inactive; KCNQ2 enhance: 0.04

What do the screens show for `CC(C)CN(C(=O)COC(=O)CCc1nc2ccccc2s1)c1c(N)n(Cc2ccccc2)c(=O)[nH]c1=O`?
KCNQ2 block: inactive

What do the screens show for `Cc1cccc(Cl)c1OCCCn1ccnc1`?
KCNQ2 block: inactive

Results for Cn1c(CNC(=O)c2ccccc2F)cc2ccccc21 ?
KCNQ2 block: inactive

How did COc1ccc(OC)c(Nc2nc(N)c([N+](=O)[O-])c(N3CCOCC3)n2)c1 do in these assays?
KCNQ2 block: inactive; KCNQ2 enhance: 1.42

Results for CN(C)C(=O)c1c2c(nc3ccccc13)CCCC2 ?
KCNQ2 block: inactive; KCNQ2 enhance: 1.69

How did CC1CC(C)CN(C(=O)C(Cc2ccccc2)NC(=O)c2ccccc2)C1 (stereo not given) do in these assays?
KCNQ2 block: -6.97*; KCNQ2 enhance: -6.97; KCNQ2 inh conf: inactive; KCNQ1 spec: inactive; CHO Tl ctr: inactive

What do the screens show for `O=C(/C=C/c1ccc(Cl)cc1)N(c1ccccn1)C1CCCCC1`?
KCNQ2 block: -8.14*; KCNQ2 enhance: -8.14; KCNQ2 inh conf: -44.0%*; KCNQ1 spec: -35.0%*; CHO Tl ctr: -34.0%*; KCNQ2 patch conf: active

Results for CC(NC(=O)C(=O)c1cn(CC(=O)N2CCOCC2)c2ccccc12)c1ccccc1 (stereo not given) ?
KCNQ2 block: inactive; KCNQ2 enhance: 0.12

Results for CCN(Cc1ccccc1)C(c1ccc(Cl)cc1)c1nnnn1C(C)(C)C (stereo not given) ?
KCNQ2 block: inactive

Results for Cc1ccn(CC(=O)N2CCCC(N3CCN(c4cccc(Cl)c4)CC3)C2)n1 (stereo not given) ?
KCNQ2 block: inactive

Results for Nc1cc2c(cc1C(=O)c1cccc(Br)c1)OCCO2 ?
KCNQ2 block: inactive

Results for COc1ccc2[nH]c3c(c2c1)CCN1C(=O)N([C@@H](C)C(=O)NCc2ccc(F)cc2)C(=O)[C@]31C ?
KCNQ2 block: inactive

What do the screens show for `CCCC(C(=O)NCc1ccco1)N(Cc1ccco1)C(=O)CNS(=O)(=O)c1ccccc1` (stereo not given)?
KCNQ2 block: inactive

How did Cc1nn(C)c(C(=O)NNC(=S)NCc2ccccc2)c1Cl do in these assays?
KCNQ2 block: inactive

How did O=C1Nc2c(c(=O)[nH]c(=O)n2-c2ccc(F)cc2)C1(NS(=O)(=O)c1ccccc1)C(F)(F)F (stereo not given) do in these assays?
KCNQ2 block: inactive

What do the screens show for `CCc1cc2c(nc1CC)CCN(CC/C(C)=N/O[C@@H](C)c1cc(-c3c(C)cc(C)cc3C)no1)C2`?
KCNQ2 block: -10.2*; KCNQ2 enhance: -10.2; KCNQ2 inh conf: inactive; KCNQ1 spec: inactive; CHO Tl ctr: inactive

What do the screens show for `COc1ccc(C(=O)Nc2nc(-c3cccs3)cs2)cc1`?
KCNQ2 block: inactive; KCNQ2 enhance: 1.45

How did CN1c2ccccc2C(C)(C)C12CC(CCl)=NO2 (stereo not given) do in these assays?
KCNQ2 block: inactive; KCNQ2 enhance: 0.63

What do the screens show for `Nc1[nH]n2c(=O)cc(-c3ccccc3)nc2c1N=Nc1ccc2c(c1)OCO2`?
KCNQ2 block: inactive; KCNQ2 enhance: 1.38

How did Cc1onc(-c2ccccc2Cl)c1C(=O)NCc1nnnn1-c1ccc(F)cc1 do in these assays?
KCNQ2 block: inactive; KCNQ2 enhance: 0.01

What do the screens show for `COc1cc(-c2cc(C(=O)Nc3ccccc3N3CCOCC3)c3ccccc3n2)cc(OC)c1OC`?
KCNQ2 block: -7.79*; KCNQ2 enhance: -7.79; KCNQ2 inh conf: -31.0%*; KCNQ1 spec: inactive; CHO Tl ctr: inactive; KCNQ2 patch conf: active

What do the screens show for `c1ccc(Cn2nnnc2C(c2ccccc2)N2CCN(c3nc4ccccc4s3)CC2)cc1` (stereo not given)?
KCNQ2 block: -7.94*; KCNQ2 enhance: -7.94; KCNQ2 inh conf: -37.0%*; KCNQ1 spec: inactive; CHO Tl ctr: inactive; KCNQ2 patch conf: inactive

What do the screens show for `N#C/C(=C\c1cccnc1)C(=O)Nc1cccc2ccccc12`?
KCNQ2 block: -6.69*; KCNQ2 enhance: -6.69; KCNQ2 inh conf: inactive; KCNQ1 spec: inactive; CHO Tl ctr: inactive

What do the screens show for `Cc1ccc(NC(=O)c2ccccc2N(C)S(=O)(=O)c2ccccc2)c(C)c1`?
KCNQ2 block: -8.42*; KCNQ2 enhance: -8.42; KCNQ2 inh conf: -34.0%*; KCNQ1 spec: inactive; CHO Tl ctr: inactive; KCNQ2 patch conf: active

How did CCOc1ccc(Nc2ncnc3c2cnn3C)cc1 do in these assays?
KCNQ2 block: inactive; KCNQ2 enhance: 0.93
